Experimental data published in PubChem BioAssay (EPA / NIEHS).
Active and inactive are the calls of the source. Rule for the calls: active = hit-call score of the fitted dose curve at least 0.9, where 1 is the maximum; inactive = score below 0.9.

What was measured:
Conditions in all cases: mRNA level, 48 h; actives raise or lower the signal
[1] = read-out: Forkhead box O1 (FOXO1), FOXO1 (gene 2308); assay: LTEA_HepaRG_FOXO1: Life Technologies and Expression Analysis (LTEA) Assay for Forkhead box O1 (FOXO1) using HepaRG (AID 2283456)
Summary of the method: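 Differentiated HepaRG cells, in serum-free induction medium with 0.5% DMSO, exposed 48 h in duplicate to 8-point half-log series from 100 uM. FOXO1 mRNA measured by TaqMan qRT-PCR, normalized to ACTB, GAPDH, POLR2A; bidirectional fit versus DMSO.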

[2] = read-out: growth arrest and DNA damage 45 (GADD45A), GADD45A (gene 1647); assay: LTEA_HepaRG_GADD45A: Life Technologies and Expression Analysis (LTEA) Assay for growth arrest and DNA damage 45 (GADD45A) using HepaRG (AID 2283458)
Summary of the method: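 Cells plated and cultured 48 h, switched to serum-free induction medium, then dosed for 48 h (100 uM top, half-log dilutions, 0.5% DMSO). RNA was isolated and transcript measured by Fluidigm qRT-PCR.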

[3] = read-out: Forkhead box O3 (FOXO3), FOXO3 (gene 2309); assay: LTEA_HepaRG_FOXO3: Life Technologies and Expression Analysis (LTEA) Assay for Forkhead box O3 (FOXO3) using HepaRG (AID 2283459)
Summary of the method: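 Differentiated human HepaRG cells, 48 h post-plating, exposed in duplicate for 48 h in serum-free induction medium; 8-point half-log series from 100 uM in 0.5% DMSO. FOXO3 mRNA by TaqMan qRT-PCR, normalized to ACTB/GAPDH/POLR2A; bidirectional fit versus DMSO.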

[4] = read-out: ABC Transporter (ABCB1), ABCB1 (gene 5243); assay: LTEA_HepaRG_ABCB1: Life Technologies and Expression Analysis (LTEA) Assay for ABC Transporter (ABCB1) using HepaRG (AID 2283460)
Summary of the method: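 HepaRG cells exposed in duplicate for 48 h in serum-free induction medium to eight half-log concentrations up to 100 uM in 0.5% DMSO. ABCB1 mRNA quantified by qRT-PCR, normalised to ACTB, GAPDH and POLR2A; fitted bidirectionally versus DMSO.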

[5] = read-out: growth arrest and DNA damage 45 (GADD45B), GADD45B (gene 4616); assay: LTEA_HepaRG_GADD45B: Life Technologies and Expression Analysis (LTEA) Assay for growth arrest and DNA damage 45 (GADD45B) using HepaRG (AID 2283461)
Summary of the method: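 Differentiated human HepaRG cells in serum-free induction medium exposed 48 h in duplicate to eight concentrations, top 100 uM, half-log steps, 0.5% DMSO. GADD45B mRNA by TaqMan qRT-PCR, normalized to ACTB, GAPDH, POLR2A; bidirectional fit versus DMSO.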

[6] = read-out: ABC Transporter (ABCC3), ABCC3 (gene 8714); assay: LTEA_HepaRG_ABCC3: Life Technologies and Expression Analysis (LTEA) Assay for ABC Transporter (ABCC3) using HepaRG (AID 2283462)
Summary of the method: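 Differentiated human HepaRG cells exposed 48 h in serum-free induction medium, 0.5% DMSO vehicle, 8-point half-log series to 100 uM in duplicate. ABCC3 mRNA by qRT-PCR, normalised to ACTB, GAPDH, POLR2A; bidirectional fit vs DMSO.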

[7] = read-out: ABC Transporter (ABCB11), ABCB11 (gene 8647); assay: LTEA_HepaRG_ABCB11: Life Technologies and Expression Analysis (LTEA) Assay for ABC Transporter (ABCB11) using HepaRG (AID 2283463)
Summary of the method: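 Differentiated human HepaRG cells in serum-free induction medium, dosed in duplicate for 48 h. Eight-point half-log series from 100 uM in 0.5% DMSO; ABCB11 mRNA by qRT-PCR, normalized to ACTB, GAPDH, POLR2A, fitted bidirectionally versus DMSO.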

[8] = read-out: ABC Transporter (ABCC2), ABCC2 (gene 1244); assay: LTEA_HepaRG_ABCC2: Life Technologies and Expression Analysis (LTEA) Assay for ABC Transporter (ABCC2) using HepaRG (AID 2283464)
Summary of the method: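 Differentiated HepaRG cells in serum-free induction medium exposed 48 h to eight half-log concentrations up to 100 uM, 0.5% DMSO, in duplicate. ABCC2 mRNA measured by qRT-PCR (TaqMan, Fluidigm), normalized to ACTB, GAPDH and POLR2A. Fitted in both directions against DMSO.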

[9] = read-out: Broad substrate specificity ATP-binding cassette transporter ABCG2 (Homo sapiens) (UniProt Q9UNQ0); assay: LTEA_HepaRG_ABCG2: Life Technologies and Expression Analysis (LTEA) Assay for ABC Transporter (ABCG2) using HepaRG (AID 2283465)
Summary of the method: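 Differentiated HepaRG cells were exposed for 48 h in serum-free induction medium to 8 half-log concentrations, top 100 uM, in 0.5% DMSO. ABCG2 mRNA was measured by qRT-PCR, normalized to ACTB, GAPDH and POLR2A, with bidirectional fitting versus DMSO.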

[10] = read-out: ATP-citrate lyase (ACLY), ACLY (gene 47); assay: LTEA_HepaRG_ACLY: Life Technologies and Expression Analysis (LTEA) Assay for ATP-citrate lyase (ACLY) using HepaRG (AID 2283466)
Summary of the method: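 Differentiated HepaRG cells exposed 48 h in serum-free induction medium to eight half-log concentrations up to 100 uM in 0.5% DMSO, duplicates. Transcript measured by Fluidigm TaqMan qRT-PCR, normalized to ACTB, GAPDH, POLR2A; bidirectional fit versus DMSO.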

[11] = read-out: Peroxisomal acyl-coenzyme A oxidase 1 (ACOX1) gene, ACOX1 (gene 51); assay: LTEA_HepaRG_ACOX1: Life Technologies and Expression Analysis (LTEA) Assay for Peroxisomal acyl-coenzyme A oxidase 1 (ACOX1) gene using HepaRG (AID 2283467)
Summary of the method: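 HepaRG cells, plated 48 h then switched to serum-free induction medium, were exposed in duplicate for 48 h to 8-point half-log concentrations up to 100 uM in 0.5% DMSO. ACOX1 mRNA was measured by qRT-PCR, normalized to ACTB/GAPDH/POLR2A, and fitted bidirectionally versus DMSO.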

[12] = read-out: Alkaline Phosphatase, Placental (ALPP) gene, ALPP (gene 250); assay: LTEA_HepaRG_ALPP: Life Technologies and Expression Analysis (LTEA) Assay for Alkaline Phosphatase, Placental (ALPP) gene using HepaRG (AID 2283468)
Summary of the method: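 HepaRG cells plated 48 h, then exposed in duplicate for 48 h in serum-free induction medium to 8-point half-log series from 100 uM in 0.5% DMSO. ALPP mRNA by TaqMan qRT-PCR, normalized to ACTB/GAPDH/POLR2A; bidirectional fit versus DMSO.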

[13] = read-out: Bcl-2 (BAD) gene, BAD (gene 572); assay: LTEA_HepaRG_BAD: Life Technologies and Expression Analysis (LTEA) Assay for Bcl-2 (BAD) gene using HepaRG (AID 2283469)
Summary of the method: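 Differentiated HepaRG cells were exposed in duplicate in 0.5% DMSO for 48 h to eight-point half-log concentrations up to 100 uM. BAD mRNA was measured by Fluidigm TaqMan qRT-PCR, normalized to ACTB, GAPDH and POLR2A, and fitted bidirectionally against DMSO.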

[14] = read-out: Bcl-2 (BAX) gene, BAX (gene 581); assay: LTEA_HepaRG_BAX: Life Technologies and Expression Analysis (LTEA) Assay for Bcl-2 (BAX) gene using HepaRG (AID 2283470)
Summary of the method: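 HepaRG (human liver), 48 h exposure, duplicate wells. 8-pt curve, half-log from 100 uM, 0.5% DMSO. BAX transcript by TaqMan qRT-PCR; ACTB/GAPDH/POLR2A normalization; gain or loss vs DMSO baseline.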

[15] = read-out: adenosine kinase (ADK) gene, ADK (gene 132); assay: LTEA_HepaRG_ADK: Life Technologies and Expression Analysis (LTEA) Assay for adenosine kinase (ADK) gene using HepaRG (AID 2283471)
Summary of the method: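 ADK expression quantified by qRT-PCR, normalised to three housekeeping genes, after 48 h exposure of HepaRG cells to eight concentrations (top 100 uM, half-log steps, duplicate, 0.5% DMSO). Up- or down-regulation fitted relative to vehicle.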

[16] = read-out: Alpha-fetoprotein (AFP) gene, AFP (gene 174); assay: LTEA_HepaRG_AFP: Life Technologies and Expression Analysis (LTEA) Assay for Alpha-fetoprotein (AFP) gene using HepaRG (AID 2283472)
Summary of the method: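 HepaRG, single lot; 48 h post-plating -> serum-free induction medium; cpd 8-pt, 100 uM top, half-log, 0.5% DMSO, duplicate, 48 h. RNA -> qRT-PCR AFP, norm ACTB/GAPDH/POLR2A. Bidirectional fit vs DMSO.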

BCL2L11 (gene 10018) = assay: LTEA_HepaRG_BCL2L11: Life Technologies and Expression Analysis (LTEA) Assay for Bcl-2 (BCL2L11) gene using HepaRG (AID 2283473)
Summary of the method: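 Differentiated human HepaRG cells were exposed 48 h in serum-free induction medium to eight half-log concentrations up to 100 uM in 0.5% DMSO, in duplicate. BCL2L11 mRNA was quantified by TaqMan qRT-PCR, normalized to ACTB, GAPDH and POLR2A; induction or repression fitted versus DMSO.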

[17] = read-out: Apolipoprotein A-V (APOA5) gene, APOA5 (gene 116519); assay: LTEA_HepaRG_APOA5: Life Technologies and Expression Analysis (LTEA) Assay for Apolipoprotein A-V (APOA5) gene using HepaRG (AID 2283474)
Summary of the method: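 Differentiated HepaRG cells in serum-free induction medium, exposed 48 h in duplicate to eight half-log concentrations topping at 100 uM (0.5% DMSO). APOA5 mRNA by Fluidigm TaqMan qRT-PCR, normalized to ACTB, GAPDH and POLR2A; bidirectional fit versus DMSO.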

[18] = read-out: Apoptosis regulator Bcl-2 (Homo sapiens) (UniProt P10415); assay: LTEA_HepaRG_BCL2: Life Technologies and Expression Analysis (LTEA) Assay for Bcl-2 gene using HepaRG (AID 2283475)
Summary of the method: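 HepaRG, plated 48 h then switched to serum-free induction medium; dosed 48 h, 8 conc. (max 100 uM, half-log steps), duplicate, 0.5% DMSO. Lysis in RLT, RNA isolated, TaqMan qRT-PCR for BCL2; ACTB/GAPDH/POLR2A normalisation; bidirectional fit vs DMSO.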

Measured: AC50

Chain of Apoptosis regulator Bcl-2 (Homo sapiens) (P10415 whole entry, looked up): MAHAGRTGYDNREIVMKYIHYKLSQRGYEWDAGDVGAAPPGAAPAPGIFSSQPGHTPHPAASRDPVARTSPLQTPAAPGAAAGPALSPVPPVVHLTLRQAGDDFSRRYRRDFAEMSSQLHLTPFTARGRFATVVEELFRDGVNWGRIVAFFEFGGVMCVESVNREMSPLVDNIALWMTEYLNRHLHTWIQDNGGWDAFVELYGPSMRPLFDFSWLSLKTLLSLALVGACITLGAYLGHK
Chain of Broad substrate specificity ATP-binding cassette transporter ABCG2 (Homo sapiens) (Q9UNQ0 whole entry, looked up): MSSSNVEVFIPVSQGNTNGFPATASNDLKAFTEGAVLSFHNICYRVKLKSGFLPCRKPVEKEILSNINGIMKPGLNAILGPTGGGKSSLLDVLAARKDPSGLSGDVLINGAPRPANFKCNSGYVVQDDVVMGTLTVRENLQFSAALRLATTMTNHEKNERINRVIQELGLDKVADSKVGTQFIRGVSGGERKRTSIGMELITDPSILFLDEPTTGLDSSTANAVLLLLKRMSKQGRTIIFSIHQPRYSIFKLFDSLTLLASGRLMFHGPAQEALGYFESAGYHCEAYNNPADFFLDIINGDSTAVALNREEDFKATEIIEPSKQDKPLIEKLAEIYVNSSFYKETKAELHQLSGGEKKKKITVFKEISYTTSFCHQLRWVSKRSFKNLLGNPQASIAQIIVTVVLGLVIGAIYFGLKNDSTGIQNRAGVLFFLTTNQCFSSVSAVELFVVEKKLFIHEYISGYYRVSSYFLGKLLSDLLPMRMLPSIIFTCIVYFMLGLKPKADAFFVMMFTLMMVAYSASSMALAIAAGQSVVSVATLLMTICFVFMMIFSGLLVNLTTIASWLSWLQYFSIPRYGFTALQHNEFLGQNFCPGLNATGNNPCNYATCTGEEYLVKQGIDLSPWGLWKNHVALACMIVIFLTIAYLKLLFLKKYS

Cc1occc(=O)c1O
inactive: [1] | [2] | [3] | [4] | [5] | [6] | [7] | [8] | [9] | [10] | [11] | [12] | [13] | [14] | [15] | [16] | BCL2L11 (gene 10018) | [17] | [18]

S=c1[nH]c2ccccc2s1
inactive: [1] | [2] | [3] | [4] | [5] | [6] | [7] | [8] | [9] | [10] | [11] | [12] | [13] | [14] | [15] | [16] | BCL2L11 (gene 10018) | [17] | [18]

CC(=O)O[C@]1(C(C)=O)CC[C@H]2[C@@H]3C=C(Cl)C4=CC(=O)[C@@H]5C[C@@H]5[C@]4(C)[C@H]3CC[C@@]21C
active: [1] 50 µM | [2] 50 µM | [8] 50 µM | [11] 29.2 µM | [14] 50 µM | [16] 50 µM | [17] 84.3 µM
inactive: [3] | [4] | [5] | [6] | [7] | [9] | [10] | [12] | [13] | [15] | BCL2L11 (gene 10018) | [18]

CC(=O)OC1CC(C)OC(C)O1 (centres undefined)
inactive: [1] | [2] | [3] | [4] | [5] | [6] | [7] | [8] | [9] | [10] | [11] | [12] | [13] | [14] | [15] | [16] | BCL2L11 (gene 10018) | [17] | [18]

CS(=O)(=O)c1ccc([C@@H](C[C@H]2CCC(=O)C2)C(=O)Nc2cnccn2)cc1Cl
inactive: [5] | [6] | [10] | [11]
active: [1] 1.27 µM | [2] 1.28 µM | [3] 9.92 µM | [4] 1.54 µM | [7] 11 µM | [8] 12.5 µM | [9] 1.29 µM | [12] 2.94 µM | [13] 1.23 µM | [14] 25.4 µM | [15] 0.952 µM | [16] 0.908 µM | BCL2L11 (gene 10018) 1.15 µM | [17] 50 µM | [18] 16.1 µM

CC(=O)S[C@H](C(=O)N[C@H]1Cc2ccccc2[C@H]2CCC[C@@H](C(=O)O)N2C1=O)C(C)C
inactive: [1] | [2] | [3] | [4] | [5] | [6] | [7] | [8] | [9] | [10] | [11] | [12] | [13] | [14] | [15] | [16] | BCL2L11 (gene 10018) | [17] | [18]
